p97 inhibitor: inhibitors of human p97 ATPase, primary screen, biochemical. Transitional endoplasmic reticulum ATPase (Homo sapiens), P55072. recombinant p97 ATPase, Kinase-Glo ATP luminescence, 3 h. inhibition, % at 8 µM. 0.42% of 220,000 active. AID 1481, 2009; in the data active = inhibition above about 15%;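 note: 0% = DMSO vehicle and 100% = wells lacking enzyme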
Hsp70 act: Hsp70 transcriptional activators, primary screen, cell-based, HeLa, Hsp70 promoter luciferase, luminescence, 10 µM. HeLa Hsp70 promoter luciferase reporter; scaled: vehicle 0, proteasome-inhibitor control 100%. activation, % at 10 µM. 0.04% of 200,000 active. AID 1203, 2008;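 active = activation above the mean across all tested compounds plus 3 SD, cutoff set per campaign, cut at about 5.5% in these data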;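 note: 100% = MG132 at 30 µM as the positive control and 0% = DMSO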
HSV augment: enhancers of HSV replication in host cells, fold increase, host cell viability; HSV replication augmentation in cells; maximum fold increase; 0.005% of 220,000 active; in the data active = maximum fold increase above about 1.5; tested in PC3 cells
Wee1 degr inh: Wee1 degradation inhibitors, primary screen, cell-based, HeLa, Wee1K328M-luciferase, luminescence. reporter increase, % at 5 µM. 1.2% of 220,000 active. AID 1321, 2008. HeLa Luc-Wee1K328M stability; 100% = proteasome inhibitor MG132 effect. Wee1-like protein kinase (Homo sapiens), P30291;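 active = activation above the mean of all tested compounds plus 3 SD, set per screening run, cut at about 8.8% in these data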;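 note: cells exposed to compound for 20 h before luminescence read; 0% = DMSO alone and 100% = MG132 at 30 µM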
Target sequence (P30291 whole entry K328M): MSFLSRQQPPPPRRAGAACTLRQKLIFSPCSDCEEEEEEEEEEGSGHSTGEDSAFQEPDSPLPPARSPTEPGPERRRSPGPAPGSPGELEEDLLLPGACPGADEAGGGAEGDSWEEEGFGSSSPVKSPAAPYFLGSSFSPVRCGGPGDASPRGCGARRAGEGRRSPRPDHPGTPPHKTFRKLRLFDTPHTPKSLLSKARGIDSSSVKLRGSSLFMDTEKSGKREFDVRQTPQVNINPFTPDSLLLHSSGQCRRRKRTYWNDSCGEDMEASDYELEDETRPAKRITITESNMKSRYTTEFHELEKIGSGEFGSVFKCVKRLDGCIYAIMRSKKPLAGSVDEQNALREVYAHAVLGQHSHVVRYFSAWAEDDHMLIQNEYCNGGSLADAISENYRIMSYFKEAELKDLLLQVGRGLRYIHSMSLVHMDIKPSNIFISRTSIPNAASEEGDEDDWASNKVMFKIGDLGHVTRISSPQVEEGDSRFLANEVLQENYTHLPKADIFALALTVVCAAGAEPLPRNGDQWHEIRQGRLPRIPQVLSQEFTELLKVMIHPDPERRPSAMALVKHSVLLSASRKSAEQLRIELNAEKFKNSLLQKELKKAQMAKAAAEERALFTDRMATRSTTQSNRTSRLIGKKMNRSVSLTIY
Redox H2O2 prof: compounds producing H2O2 with reducing agent – biochemical, NIH compound library profiling, artefact control for MLSCN library redox annotation, primary screen | DTT-dependent redox cycling H2O2, phenol red/HRP absorbance; 100% = 100 µM peroxide control, 0% = buffer | activation, % at 10 µM | 0.03% of 200,000 active;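 active = activation of at least 50% relative to the plate's high and low controls in the primary single-dose screen; inactive = activation below 50%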;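 note: compound incubated with DTT at 0.8 mM final as the reducing agent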
* marks the source's active call; other numbers are inactive results; i = inactive; ? = inconclusive; / = no result shown. The list is not random: actives were taken first. Their share in the collection is about 1.6%.

SMILES	p97 inhibitor	Hsp70 act	HSV augment	Wee1 degr inh	Redox H2O2 prof
O=C(Nc1ccc(S(=O)(=O)N2CCOCC2)cc1)c1cc(-c2ccccc2O)n[nH]1	2.5	/	i	10.2*	/
CN(c1ncc(C(F)(F)F)cc1Cl)N1C(=O)c2cccc(N)c2C1=O	-1.9	-0.2	i	10.2*	-1.0
COc1ccc(OC)c(NS(=O)(=O)c2ccc(Br)s2)c1	0.6	0.0	i	9.0*	-0.5
NC(=O)NC(=O)CC1S/C(=N/N=C2\CSC(=O)N2)NC1=O (configuration not stated)	1.8	-0.2	i	-3.6	2.8
COc1ccccc1N(CC(=O)NC1CCCCC1)S(=O)(=O)c1cccs1	-2.0	/	i	9.9*	/
O=[N+]([O-])c1cccc(-c2nc(-c3ccccc3)no2)c1	4.5	0.0	i	0.2	-1.1
O=C1CC(N2CCN(c3ccc(C(=O)c4ccc(F)cc4)cc3)CC2)C(=O)N1 (configuration not stated)	-0.7	-0.3	i	8.9*	-2.6
Nc1[nH]c(N=NC(=O)c2ccccc2)c2ccccc12	1.4	-0.3	i	10.1*	-0.2
CCCCn1c(NC(=O)CC)c(C#N)c2nc3ccccc3nc21	5.0	0.4	i	0.1	2.8
CC1CC(C)CN(c2nc(NCc3ccco3)nc(N)c2[N+](=O)[O-])C1 (configuration not stated)	-3.0	-0.4	i	10.9*	-1.0
O=C(NN=C1C2CC3CC1CC(Cl)(C3)C2)c1ccccn1	-6.2	0.1	i	9.7*	-2.2
Cc1nc2ccccn2c1C(=O)N/N=C/c1cc(C)n(-c2ccc(Br)cc2)c1C	0.1	-0.1	i	-1.1	0.9
CCCCNC(=O)CCn1c(=O)c2ccccc2n(CC(=O)N2CC(C)CC(C)C2)c1=O (configuration not stated)	1.6	-0.2	i	-1.1	-0.8
Cc1nc(S/C(=C\c2ccc(OCc3ccccc3Cl)cc2)C(=O)O)n[nH]1	4.7	0.2	i	2.5	1.8
COc1cc(NS(=O)(=O)c2ccc(C)cc2)c2ncccc2c1	2.1	-0.3	i	0.0	-2.5
O=C(c1ccccc1F)c1cc2c(cc1[N+](=O)[O-])OCCO2	1.1	-0.1	i	1.4	-0.3
CC1=NN(C(=O)c2cccnc2)C(O)(C(F)(F)F)C1 (configuration not stated)	4.5	0.1	i	-0.9	-0.3
O=C(CN1CCCCCCC1)N/N=C/c1ccc(F)cc1F	2.8	-0.3	i	9.6*	0.0
Brc1cc2c(cc1COc1ccc(-c3nn[nH]n3)cc1)OCO2	2.0	-0.6	i	-0.2	0.7
CCN1CCN(S(=O)(=O)c2cc(C(=O)O)ccc2Cl)CC1	1.1	/	i	9.6*	/
COc1ccc(/C=C/C(=O)Oc2cccc(/C=N/NC(=O)c3cccc(F)c3)c2)cc1	0.6	0.2	i	13.9*	-7.5
O=[N+]([O-])c1cccc(-c2noc(-c3ccco3)n2)c1	1.1	/	i	8.9*	/
COc1ccc(OCC(Cn2cnc3ccccc32)OC(C)=O)cc1 (configuration not stated)	-5.2	0.2	i	-2.5	-1.0
COc1cccc(OC)c1C(=O)N1CCN=C1SCc1cccnc1	1.8	0.2	i	6.5	0.8
COc1ccc(S(=O)(=O)C(C#N)c2nc3ccccc3nc2N2CCCC(C)C2)cc1 (configuration not stated)	1.4	-0.2	1.6*	-2.1	-3.5
SMILES	p97 inhibitor	Hsp70 act	HSV augment	Wee1 degr inh	Redox H2O2 prof
CCOC(=O)c1c(C)[nH]c(C)c1C(=O)CN1C(=O)NC(CC(C)C)C1=O (configuration not stated)	-0.4	0.2	i	9.4*	2.1
CCOc1cc(Br)c(Br)c(C=Nc2ccc(NC(C)=O)cc2)c1O	3.9	1.5	i	1.7	0.0
O=C(Nc1nc(COc2ccccc2)cs1)C1CCC1	1.2	-0.2	i	9.3*	0.5
Cc1cccc(N2N=C(C(=O)N3CC(=O)Nc4ccccc43)CCC2=O)c1	-3.9	-0.1	i	-0.8	-0.2
O=C(CCC(=O)N1CCN(S(=O)(=O)c2ccc(Cl)cc2)CC1)Nc1ccc2ccccc2c1	9.0	0.1	i	10.4*	0.9
COc1ccc(NC(=O)C(c2ccc(OC)cc2)N(Cc2ccco2)C(=O)CC2NC(=O)NC2=O)cc1 (configuration not stated)	3.4	0.1	i	1.4	-0.2
CN1C(=O)CC(Sc2ccccc2C(=O)O)C1=O (configuration not stated)	-8.2	-0.3	i	10.3*	0.2
CC[N+]1(C)CCC(=C2c3ccccc3CC(=O)c3sccc32)CC1 (configuration not stated)	5.4	0.2	i	4.2	12.9
N#C/C(=C(/O)CSc1ccccc1C(=O)O)c1nc2ccccc2s1	16.3*	-0.3	i	1.6	0.0
NC(=O)C1(N2CCCCC2)CCN(CC(=O)Nc2ccc(Oc3ccccc3)cc2)CC1	-6.5	0.0	i	1.7	-0.4
CCN1CCCC1Cn1cnc2c([nH]c3ccc(Cl)cc32)c1=O (configuration not stated)	2.7	-0.5	i	-1.0	1.5
Cc1[nH]c2ccccc2c1C(=O)CSC(=S)N(C)C	4.4	0.1	i	9.1*	0.5
CCOc1ccc(CN(CCO)CCO)cc1[N+](=O)[O-]	2.6	0.3	i	9.0*	0.9
Cc1c(-c2ccccc2)oc2c(C(=O)OCC(=O)Nc3cccc(F)c3)cccc2c1=O	5.8	-0.1	i	2.4	-0.2
N/C(=N\OC(=O)c1ccco1)c1ccccn1	-8.0	-0.3	i	10.3*	0.1
O=c1[nH]c2ccc(NC(=S)Nc3ccc(F)cc3)cc2[nH]1	9.6	/	i	9.7*	/
CC(C)Cn1c(=O)c(C(=O)NCc2ccccn2)c(O)c2ccccc21	-7.8	-0.3	i	12.0*	-0.4
CCCCOc1ccc(-c2ncc([N+](=O)[O-])cn2)cc1	3.3	/	i	1.6	/
CCCc1nnc(NC(=O)c2ccc([N+](=O)[O-])cc2)s1	2.9	-0.2	i	0.5	-0.1
Cc1ccc(S(=O)(=O)C(C#N)c2nc3ccccc3nc2N2CCCC2)cc1 (configuration not stated)	19.6*	-0.2	?	-1.9	3.6
COc1ccccc1CNC(=O)CCS(=O)(=O)c1cccc2nonc12	1.0	-0.1	i	9.8*	6.9
c1ccc(CNc2ncnc3c2oc2ccccc23)nc1	2.1	-0.3	i	10.3*	19.1
COc1cc(/C=C/C(=O)O)cc(S(=O)(=O)NCc2ccc3c(c2)OCO3)c1OC	4.0	-0.2	i	0.8	0.2
O=C(O)CC(=O)Nc1ccc(Oc2ccc(C(F)(F)F)cn2)c(Cl)c1	4.2	0.0	/	9.2*	-0.3
O=C(CSc1nccc(=O)[nH]1)Nc1ccc(F)c(Cl)c1	5.1	0.0	i	-0.8	1.4
CCCCN1C(=O)CC(Sc2ccccc2C(=O)O)C1=O (configuration not stated)	-4.2	-0.5	i	-2.4	2.2
